From PubChem BioAssay (NCATS) come the findings set out here.

Several values for one entry are separate records, joined by “and”; a condition that tells them apart may be missing. Equal entries are not always repeated. Results filed as inconclusive are left out. Activity calls are given as the source filed them. Unless noted, calls follow the shape of the dose curve; as a rule, active = well fitted curve in the direction sought with a large enough effect; inconclusive = small, poorly fitted or top-dose-only effect, or another doubt; inactive = no such curve, though single readings can be large; an effect the other way counts as inactive or inconclusive. A value given as a limit tells only on which side of the number the result lay.

The nature of experiment [1]: Cell Viability - Hek293 (AID 427;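 active = compounds whose dose-response curve shows a full or clear partial loss of cell viability, called from curve shape rather than a numeric limit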;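 also: potency is read from the fitted curve at half-maximal effect; cells exposed to compound for 40 hours at 37 °C before reading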). The conditions noted are these: qHTS. Summed up: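 qHTS, human embryonic kidney (adenovirus-transformed) cells; 40 hr cpd, 37 °C; CellTiter-Glo ATP luminescence. Norm: DMSO = 0, 100 uM tamoxifen = 100% inhibition. Hill-fit AC50.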
In general terms: Quantitative high-throughput screening tests each substance at several concentrations.

Experiment [2] is described as follows: Cell Viability - N2a (AID 540).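 Also: cells exposed to compound for 40 h at 37 °C; plate controls were DMSO alone for no effect and tamoxifen control for full effect; nearly all actives have a fitted effect of over 45% in size.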 The conditions noted are these: N2a mouse neuroblastoma cell viability; activity change, negative = cytotoxicity: at 92.2 µM (top of the series). Summed up: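 Luminescent ATP signal (CellTiter-Glo, 20 min at room temperature) served as the viability read-out after N2a cells were treated with compounds for 40 hours at 37 °C. Concentration-response data were fitted to the Hill equation for AC50.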

Experiment [3] can be described thus: Cell Viability - H-4-II-E (AID 543). Also: nearly all actives have a fitted effect of over 35% in size. Also: potency is read from the fitted curve at half-maximal effect. Conditions: H-4-II-E rat hepatoma viability; series mostly up to 92.2 µM. The method, boiled down: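 Luminescent ATP signal (CellTiter-Glo) served as the viability read-out, with cytotoxicity seen as a concentration-dependent ATP drop. Cells were treated for 40 hours in complete medium. AC50 values derive from Hill-equation modelling.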

A short description of experiment [4]: Cellular Toxicity (caspase-3) SHSY5Y (AID 657). Conditions: SH-SY5Y caspase-3 activation, DMSO zero, 10 µM staurosporine = 100%; series mostly up to 91.7 µM. The method, boiled down: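 SH-SY5Y human neuroblastoma cells, 1500/well, exposed to compound for 16 hours at 37 °C in complete medium. Caspase-3/7 activity read by Caspase-Glo luminescence after 1 hr at room temperature, normalized to DMSO and 10 uM staurosporine; AC50 from Hill fit.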

A short description of experiment [5]: Cellular Toxicity (caspase-3) Mesangial (AID 660).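 Also: cells exposed to compound for 16 h before the caspase read.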 The conditions noted are these: mesangial cells, normalized: DMSO 0%, 100 µM tamoxifen 100%; series mostly up to 91.7 µM. The method, boiled down: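 Mesangial cells, 1000/well, 5 h settle at 37 °C; compound 16 h, 37 °C; Caspase-Glo 3/7 reagent 20 min RT; luminescence. Norm.: DMSO = 0%, tamoxifen 100 uM = 100%. AC50, Hill fit.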

A short description of experiment [6]: Cellular Toxicity (caspase-3) SK-N-SH (AID 661).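 Also: 0% = DMSO basal and 100% = 10 µM staurosporine.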 The conditions noted are these: SK-N-SH caspase-3 activation, qHTS; series mostly up to 91.7 µM. The method, boiled down: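 Human neuroblastoma SK-N-SH, 1500 cells/well, 5 hr pre-incubation, then compound 16 hr, 37 °C. Caspase-Glo 3/7 reagent, 1 hr RT, luminescence. Norm. to DMSO/10 uM staurosporine; Hill-fit AC50.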

The nature of experiment [7]: Cellular Toxicity (caspase-3) Renal Proximal Tubule (AID 667).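 Also: cells exposed to compound for 16 hours at 37 °C before detection; 0% = DMSO basal and 100% = 10 µM staurosporine.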 The conditions noted are these: renal proximal tubule cells; series mostly up to 91.7 µM. Summed up: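 Freshly isolated primary rat kidney proximal tubule cells, 1000/well, treated 16 hr at 37 °C, then Caspase-Glo 3/7 luminescence after 1 hr. Normalized to DMSO and 10 uM staurosporine; AC50 from Hill fit.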

The nature of experiment [8]: Cell Viability - LYMP1-003 - Assay at 24 hr (AID 963).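 Also: plate controls were DMSO only for no effect and tetraoctylammonium bromide positive control for full effect.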 Conditions: LYMP1-003 lymphoblastoid cell viability; series mostly up to 92.2 µM. Summed up: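 Cells seeded at 2500/well, 5 hr at 37 C; compounds added; 24 hr at 37 C; CellTiter-Glo added, 30 min room temperature; luminescence read. Decrease in ATP taken as cytotoxicity, AC50 from Hill modelling.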
A short description of experiment [9]: Cell Viability - LYMP2-003 (AID 965).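 Also: cells exposed to compounds for 24 h before reading; 0% = DMSO only and full effect = 92 µM tetraoctylammonium bromide; nearly all actives have a fitted effect of over 50% in size.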 The conditions noted are these: LYMP2-003 lymphoblastoid cell viability; series mostly up to 92.2 µM. Summed up: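 Human lymphoblastoid LYMP2-003 cells, 2500/well, exposed to compounds for 24 h at 37 C in complete medium. Viability read as intracellular ATP by CellTiter-Glo luminescence; AC50 from Hill-equation fits of qHTS concentration-response data.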

Experiment [10] can be described thus: Cell Viability - LYMP2-005 (AID 967).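 Also: plate controls were DMSO only for no effect and 92 µM tetraoctylammonium bromide control for full effect.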 The conditions noted are these: LYMP2-005 lymphoblastoid cell viability; series mostly up to 92.2 µM. The method, boiled down:
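Human lymphoblastoid LYMP2-005 cells, 2,500 per well in complete medium, rested 5 h at 37C then compound-treated 24 h at 37C. Intracellular ATP read by CellTiter-Glo luminescence after 30 min at room temperature; AC50 from Hill-equation fits of concentration-response data.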

Experiment [11] is described as follows: Cell Viability - LYMP2-013 (AID 970).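 Also: 0% = DMSO only and full inhibition = tetraoctylammonium bromide control; nearly all actives have a fitted effect of over 55% in size.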 Conditions: LYMP2-013 lymphoblastoid cells viability; series mostly up to 92.2 µM. The method, boiled down:
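qHTS; 2500 lymphoblastoid cells/well; 5 hr 37 C settle; cpd 24 hr 37 C; CellTiter-Glo, 30 min RT; luminescence. AC50 = Hill fit.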

The nature of experiment [12]: Cell Viability - LYMP2-017 (AID 972). Also: % is scaled to controls: 0 for no effect and ±100 for the full control effect; nearly all actives have a fitted effect of over 55% in size. The conditions noted are these: LYMP2-017 lymphoblastoid cell viability; series mostly up to 92.2 µM. Summed up: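 2500 cells/well, 5 h 37 C; cpd 24 h 37 C in complete medium; CellTiter-Glo, 30 min RT; luminescence (ATP). AC50 via Hill fit, qHTS.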
Experiment [13] can be described thus: Cell Viability - LYMP2-023 (AID 975).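 Also: cellular ATP measured by luciferase luminescence as viability proxy; plate controls were DMSO only for no effect and 92 µM tetraoctylammonium bromide control for full effect; nearly all actives have a fitted effect of over 55% in size.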 The conditions noted are these: LYMP2-023 lymphoblastoid cell viability; series mostly up to 92.2 µM. Summed up:
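2500 cells/well, 5 hr 37 C; cpd 24 hr 37 C; CellTiter-Glo, 30 min RT; luminescence. qHTS conc-response, Hill fit -> AC50. Pos ctrl tetraoctylammonium bromide.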

Experiment [14] can be described thus: Cell Viability - LYMP2-016 (AID 984). Also: % is scaled to controls: 0 for no effect and ±100 for the full control effect; nearly all actives have a fitted effect of over 55% in size. Conditions: LYMP2-016 lymphoblastoid cell viability, qHTS; series mostly up to 92.2 µM. Summed up:
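Human lymphoblastoid LYMP2-016 cells, 2500 per well, treated with compounds for 24 h at 37 C. Viability read as intracellular ATP by CellTiter-Glo luminescence after 30 min at room temperature; AC50 from Hill fits of concentration-response.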

For experiment [15], the target named is Vitamin D3 receptor (Homo sapiens) (UniProt P11473). Briefly: qHTS assay for small molecule antagonists of vitamin D receptor signaling (AID 588541; calls by dose curve;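 also: receptor activated by calcitriol during compound treatment; % is scaled to controls: 0 for no effect and ±100 for the full control effect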). Conditions: HEK293T VDR-UAS-bla, beta-lactamase ratio, antagonist mode; series mostly up to 76.7 µM. Summed up: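 Antagonist-mode beta-lactamase reporter assay: HEK293T VDR-UAS-bla cells were exposed to titrated compound alongside 1-alpha,25-dihydroxyvitamin D3 at 3 nM final for 16 h. Values were normalized to the 50 nM agonist control and DMSO basal, with IC50 and efficacy from Hill equation fits.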
Chain of Vitamin D3 receptor (Homo sapiens) (P11473 whole entry, looked up): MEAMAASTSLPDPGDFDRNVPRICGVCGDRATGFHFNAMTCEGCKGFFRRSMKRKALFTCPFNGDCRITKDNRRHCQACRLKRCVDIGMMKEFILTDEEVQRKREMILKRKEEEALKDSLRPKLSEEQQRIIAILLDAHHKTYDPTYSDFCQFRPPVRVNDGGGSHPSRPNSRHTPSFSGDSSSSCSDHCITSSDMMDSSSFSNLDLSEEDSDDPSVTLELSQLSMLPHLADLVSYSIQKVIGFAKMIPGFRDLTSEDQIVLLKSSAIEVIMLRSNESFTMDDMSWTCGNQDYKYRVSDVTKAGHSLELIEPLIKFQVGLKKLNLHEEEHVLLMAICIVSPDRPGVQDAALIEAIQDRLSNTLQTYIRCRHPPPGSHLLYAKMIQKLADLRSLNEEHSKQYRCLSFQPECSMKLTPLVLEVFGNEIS

The nature of experiment [16]: qHTS assay for small molecule agonists of retinoid X receptor alpha signaling (AID 588544). Conditions: HEK293T RXRa-UAS-bla, beta-lactamase reporter, 18 h; 530 nm emission.
The nature of experiment [17]: qHTS assay for small molecule activators of the p53 signaling pathway (AID 651743; active = well fitted activation curve with a large enough effect in the signal ratio, not every such curve was filed as active; the % refers to the signal ratio; also: potency is read from the fitted curve at half-maximal effect; as to activation: % of control where 0% means no effect). The conditions noted are these: HCT-116 p53RE-bla, beta-lactamase FRET ratio, 16 h; activation: stronger effect = higher value. The method, boiled down: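 Read-out is fluorescence intensity from the LiveBLAzer B/G FRET substrate, added for 2 hours at room temperature after HCT-116 p53RE-bla cells had been incubated with compounds for 16 hours at 37 C.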

Experiment [18] is described as follows: qHTS assay for small molecule agonists of the antioxidant response element (ARE) signaling pathway measured by Nrf2-dependant transcriptional activity - cell viability counter screen (AID 720653; active = well fitted curve in the direction sought with a large enough effect in the repeat runs; an effect the other way counts as inactive or inconclusive; also: % is scaled to controls: 0 for no effect and ±100 for the full control effect). The conditions noted are these: ARE-bla HepG2 viability, CellTiter-Glo ATP luminescence, 16 h; stronger effect = lower value. The method, boiled down: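 Cytotoxicity counter screen: intracellular ATP quantified by CellTiter-Glo luminescence in the same ARE-bla HepG2 plates, after 16 h compound exposure and a 2 h beta-lactamase substrate step.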

A short description of experiment [19]: qHTS assay for cell viability of HEK293 cells (AID 743288). Also: % is scaled to controls: 0 for no effect and ±100 for the full control effect; nearly all actives have a fitted effect of over 50% in size. The conditions noted are these: ATP luminescence (CellTiter-Glo), 18 h, stronger effect = lower value. The method, boiled down:
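Parental HEK293 cells, 2,000 per well, preincubated at least 5 h at 37 C, then exposed to compounds in DMSO for 18 h at 37 C. Viability by CellTiter-Glo ATP luminescence after 30 min at room temperature.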

Experiment [20] is described as follows: Cell Viability - LYMP2-009 (AID 968). Conditions: LYMP2-009 lymphoblastoid cell viability; series mostly up to 92.2 µM.

In the case of `O=C(O)CBr`, in experiment [1], the Potency was > 92 µM (inactive). For the same molecule, the Potency entry in experiment [2], in experiment [3], in experiment [6], in experiment [9], in experiment [10] and in experiment [11] was “inactive” in each case. The Potency entry in experiment [12], in [13] and in experiment [14] was “inactive” in each case. The result in [4], in experiment [5], in experiment [7], in [8] and in experiment [15] was inactive. The max response is -13.9% in experiment [16], 9.96% (inactive) in experiment [18] and 6.1% (inactive) in [19]. For the same molecule, the activation in experiment [17] is -0.316% (inactive).
For `CCCCC#N`, the Potency in experiment [1] is > 92 µM (inactive). Further, the Potency entry in [2], in [3], in experiment [6], in [9], in experiment [10] and in [20] was “inactive” in each case. Further, the Potency result in [13] and in experiment [14] was “inactive” each time. The molecule was classed as inactive in experiment [4], in experiment [5], in [7] and in experiment [8]. For the same molecule, the max response was 2.48% in experiment [16] and 2.15% (inactive) in experiment [19]. For the same molecule, the activation in [17] is -7.46% (inactive).
As to `COC(=O)Nc1nc2ccccc2[nH]1`, the Potency in experiment [1] is > 92 µM (inactive); in experiment [3], 3.98 µM (active); in [17] it was 10 µM (active) and 12.6 µM (active). For the same molecule, the Potency entry in experiment [2], in experiment [6], in [9], in experiment [10], in [20] and in [11] was “inactive” throughout. The Potency entry in [12] and in experiment [13] was “inactive” each time. Besides, the molecule was called inactive in experiment [4], in [5], in experiment [7], in experiment [8] and in experiment [15]. The max response in [18] is 0.0482% (inactive) and -1.74% (inactive); in [19], -9.84% (inactive) and -19.2% (inactive).
For `O=C(O)C(Cl)Br` (stereo not given), in [1], the Potency was > 92 µM (inactive). Also, the Potency entry in [2], in experiment [3], in [6], in experiment [9], in experiment [10] and in experiment [20] was “inactive” each time. Moreover, the Potency result in [11], in experiment [12] and in experiment [13] was “inactive” each time. The molecule was classed as inactive in experiment [4], in experiment [5], in experiment [7], in experiment [8] and in experiment [15]. The max response is -0.567% in [16], 3.95% (inactive) in experiment [18] and 6.83% (inactive) in [19]. The activation in [17] was 0.485% (inactive).
`O=Cc1ccc(Cl)cc1Cl`: the Potency in [1] is > 92 µM (inactive). In addition, the Potency entry in experiment [2], in experiment [3], in experiment [6], in [9], in experiment [20] and in [11] was “inactive” each time. Also, the Potency result in [12], in [13] and in [14] was “inactive” each time. In addition, the molecule was classed as inactive in experiment [4], in experiment [5], in experiment [7], in [8] and in [15]. The max response in experiment [16] was -11.7%; in experiment [18], 1.04% (inactive). In [17], the activation is -1.2% (inactive).
As for `Clc1ccc(Cl)c(Cl)c1`, in [1], the Potency is > 92 µM (inactive). Also, the Potency result in [2], in experiment [3], in experiment [6], in [9], in experiment [10] and in experiment [20] was “inactive” in each case. Besides, the Potency result in [11], in experiment [12], in [13] and in [14] was “inactive” each time. In addition, the molecule was classed as inactive in experiment [4], in [5], in experiment [7], in experiment [8] and in experiment [15]. In addition, the max response in experiment [16] was -7.44% and -24%; in experiment [18], 4.11% (inactive) and 3.77% (inactive); in [19], 9.56% (inactive) and -10% (inactive). For the same molecule, in [17], the activation was -3.13% (inactive) and -3.99% (inactive).
